These results are taken from PubChem BioAssay.

Sequence of PEG-3 (Q6IN02 whole entry, looked up): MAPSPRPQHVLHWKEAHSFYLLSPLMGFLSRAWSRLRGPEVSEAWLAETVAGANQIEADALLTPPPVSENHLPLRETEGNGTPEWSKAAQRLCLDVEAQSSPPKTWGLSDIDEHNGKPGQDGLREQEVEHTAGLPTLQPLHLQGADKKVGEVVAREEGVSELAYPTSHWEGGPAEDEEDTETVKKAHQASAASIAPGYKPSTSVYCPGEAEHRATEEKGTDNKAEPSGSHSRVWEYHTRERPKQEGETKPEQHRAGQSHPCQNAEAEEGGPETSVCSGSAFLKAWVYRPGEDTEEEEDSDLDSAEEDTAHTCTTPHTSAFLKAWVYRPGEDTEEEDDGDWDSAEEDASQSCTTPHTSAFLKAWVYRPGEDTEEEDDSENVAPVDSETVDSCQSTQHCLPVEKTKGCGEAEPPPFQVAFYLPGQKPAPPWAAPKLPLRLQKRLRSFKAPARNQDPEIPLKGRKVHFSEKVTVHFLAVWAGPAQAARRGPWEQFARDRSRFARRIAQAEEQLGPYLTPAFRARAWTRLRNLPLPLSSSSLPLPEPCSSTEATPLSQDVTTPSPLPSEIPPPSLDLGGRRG

The test has as its target PEG-3 (UniProt Q6IN02). Nature of the test: Peg3 promoter luciferase inhibitors, potency, dose response, cell-based, HeLa, CREF/GAPDH counter-screen panel (AID 624167). The note with it: CREF/GAPDH counter-screens; HeLa PEG-Prom luciferase reporter, overnight, run 1, dose range 1, at 100 µM (top of the series) unless noted.
For the compound `O=C(C=Cc1ccccn1)c1ccccc1`, the inhibition turned out to be 101%.
The result for `CCc1ccc2c(c1)Sc1ccccc1CC2N1CCN(C)CC1` (stereo not given) reads 102%; that for `Cc1ccc2nc(N(CCCN(C)C)C(=O)c3ccc4c(c3)CCCC4)sc2c1`, 99.5%; that for `OCCN1CCN(C2CCC(c3ccc(F)cc3)c3ccc(F)cc32)CC1` (stereo not given), 102%.
Consider `COc1ccc2nc3n(c(=O)c2c1)-c1cc2ccccc2cc1C(=O)NC3Cc1ccc(O)cc1` (stereo not given), for which the inhibition was found to be 86.9%.
As for `COC(=O)c1cc(=O)n(Cc2ccco2)c(=Nc2ccc(F)cc2)s1`, the figure is 102%.
Turning to `O=C1C(Cl)=C(Nc2ccc(O)cc2)C(=O)c2ccccc21`, the inhibition stood at 102%.
Regarding `O=C(c1ccco1)N1CCN(c2ncnc3c2[nH]c2ccc(Br)cc23)CC1`, the inhibition stood at 99.5%.
As for `C/C(=N\N=C(N)N)c1ccc(Cl)c(Cl)c1`, the figure is 102%; as for `CCc1ccc(O)c(CNCCNCc2cc(CC)ccc2O)c1`, 102%; as for `CC1=NN(c2cccc(C(=O)O)c2)C(=O)/C1=C\C=C/c1ccccc1`, 86.8%.
As for `COC(=O)c1ccc(CNC(=O)Cn2cnc3c(NCc4ccccc4)ncnc32)cc1`, the inhibition amounted to 97.3%.
For the compound `CCN(Cc1ccccc1)S(=O)(=O)c1ccc(C(=O)N(CCCN(C)C)c2nc3cc4c(cc3s2)OCO4)cc1`, the inhibition was 102%.
The result for `Cc1ccc2[nH]c(=O)c(C3C(C#N)=C(N)Oc4c3ccc3cccnc43)cc2c1` (stereo not given) reads 99.2%.
As for `CC(C)n1cc(CN2CCC(C(=O)Nc3cccc(-c4cccc(Cl)c4)c3)CC2)cn1`, the inhibition amounted to 99.3%.
For the compound `CCOC(=O)c1ccc2ncc(C(=O)OCC)c(NCCN(C)C)c2c1`, the inhibition was found to be 73%.
The result for `CCCCCc1ccc(OCCCC[n+]2cccc(C)c2)c(CCCCC)c1` reads 98.6%.
On to `CCOC(=O)c1c(NC(C)=O)sc2c(OCC(O)CNC(C)(C)C)c(Br)ccc12` (stereo not given), for which the inhibition stood at 102%.
On to `COc1ccc(NS(=O)(=O)c2ccc3ccccc3c2)c2ncccc12`, for which the inhibition was 57.9%.
The result for `CC(C)CC(N)c1csc(NC(=O)Nc2ccccc2C(C)(C)C)n1` (stereo not given) reads 102%; that for `COc1cc(-c2cc(C(=O)Nc3cc(S(=O)(=O)N4CCOCC4)ccc3C)c3ccccc3n2)cc(OC)c1OC`, 55.1%; that for `COC(=O)C1=C(C(=O)OC)C(C(=O)OC)C(C(=O)OC)C(C(=O)OC)(C(=O)OC)C(C(=O)OC)=C1C(=O)OC` (stereo not given), 99%.
The result for `Cc1ccc(S(=O)(=O)N(C)C)cc1NC(=O)c1cncc(Br)c1` reads 82.4%; that for `Cc1cc(Sc2ncnc(N)c2[N+](=O)[O-])ncn1`, 102%.
With `O=S(=O)(NC1CC(NS(=O)(=O)OCC(Cl)(Cl)Cl)C2CCCCC12)OCC(Cl)(Cl)Cl` (stereo not given), the inhibition is 102%.
In the case of `COc1cccc(NC(=O)Nc2cccc(C(=O)O)c2)c1`, the inhibition was 87%.
Take `COc1cccc(C(=O)O/N=C(\N)c2ccccn2)c1`: the inhibition was 102%.
The result for `O=c1c2c3c(sc2nc(N2CCNCC2)n1CCc1ccccc1)CCCCC3` reads 102%; that for `Cc1cc(-n2c(SCC(=O)Nc3ccc(F)c(F)c3)nc3n[nH]c(C)c3c2=N)ccc1Cl`, 100%; that for `Cc1cccc(N=C2Sc3nc4c(C)c(C)ccc4cc3CN2CCN2CCOCC2)c1`, 85.6%.
As for `O=C1c2ccccc2C(=O)C12OC2c1ccc(Cl)cc1Cl` (stereo not given), the figure is 99%; as for `Nc1c(C(=O)Nc2cccc(C(=O)O)c2)sc2nc3c(cc12)CCCC3`, 92.6%; as for `COc1ccc(NC(=O)N(C)[C@H]2C[C@H]3c4[nH]c5ccc(-c6cccc(C)c6)cc5c4CCN3C[C@H]2[C@H](C)O)cc1`, 98.4%.
As for `C[C@@]12C(=O)Nc3cc(Cl)ccc3C(=O)N1[C@H]1c3cc(Cl)ccc3OC[C@@H]1[C@@H]2c1ccccc1`, the figure is 32.1%; as for `Cc1ccc(C)c(CN2CCC(CNC(=O)Nc3ccc(F)c(Cl)c3)CC2)c1`, 102%; as for `COc1ccc(-c2ccc3[nH]c4c(c3c2)CCN2C[C@@H]([C@H](C)O)[C@@H](N(C)C(=O)Nc3cc(Cl)cc(Cl)c3)C[C@@H]42)cc1`, 96.3%.
As to `C=CCN=C1NN=C(c2cc(C)n(CC=C)c2C)CS1`, the inhibition stood at 93.6%.
The result for `NC(c1csc(Nc2nccc(C(F)(F)F)n2)n1)C1CCCCC1` (stereo not given) reads 98.2%; that for `Cc1ccc(NCCN(C)C)c2c(=O)c3cc(O)ccc3sc12`, 97.5%.
As for `CN1CCC(N(C)C(=O)/C=C/c2cn(-c3ccccc3)nc2-c2cccs2)CC1`, the figure is 102%.

What is called inhibition is the drop in the measured response relative to a control, in per cent.
